# Data published in PubChem BioAssay (Tox21).
# Inconclusive results are not listed. A structure can be active in one record and inactive in another. Calls of active or inactive are those of the source. Calls follow the shape of the full dose curve.
# Test: p53 small molecule agonists, cell-based qHTS assay with rat liver microsomes: qHTS cell viability counter screen (AID 1963580); also: nearly all actives have a fitted effect of over 45% in size
# Details: p53RE-bla HCT-116 + rat microsomes, ATP viability, 16 h; series mostly up to 66 µM; activity change, negative = cytotoxicity: at the top concentration
# From the text: National Center for Advancing Translational Sciences [NCATS]
# Division of Preclinical Innovation [DPI]
# U.S. Environmental Protection Agency [EPA]
# National Institutes of Environmental Health Sciences [NIEHS]
# National Toxicology Program [NTP]
# U.S. Food and Drug Administration [FDA]
# p53, a tumor suppressor protein, is activated following cellular insult, including DNA damage and other cellular stresses. The activation of p53 regulates cell fate by inducing DNA repair, cell cycle arrest, apoptosis, or cellular senescence. The activation of p53, therefore, is a good indicator of DNA damage and other cellular stresses. The CellSensor p53RE-bla HCT-116 cell line contains a stably integrated beta-lactamase reporter gene under control of the p53 response elements. The activation of the reporter gene under culture conditions can be detected by fluorescence intensity. This cell line was used to screen the Tox21 10K compound library in the condition of presence of rat liver microsomes and to identify agonists that activate the p53 signaling pathway after in vitro metabolic activation (Ooka et al., Archive of Toxicology 96:1975-1987, 2022). The cytotoxicity of the Tox21 compound library against the p53 RE-bla HCT-116 cell line was tested in parallel by measuring the intra cellular ATP content in the same wells.
# Tox21 Assay Protocol Summary:
# The p53RE-bla cells were dispensed at 4,000cells/3ul/well in 1536-well black-clear bottom plates. After the assay plates were incubated at 37 C, 5% CO2 incubator for 5 hours, 23 nL of compounds dissolved in DMSO, positive controls or DMSO only was transferred to the assay plate. Following compound addition, 3 uL of rat liver microsomes (Molecular Toxicology, Boone, NC) at final concentration of 0.5 mg/mL and 1uL of B-Nicotinamide adenine dinucleotide 2'-phosphate (NADPH) at final concentration of 0.5 mg/mL were transferred to the assay plate. The plates were incubated at 37 C for 16 hours. 1 uL of LiveBLAzer detection mixture was added to each well and the plates were incubated at room temperature in the dark for 2 h. Fluorescence intensity at 460 and 530 nm emission and 405 nm excitation were measured by an Envision plate reader. For cell viability readout that measures cytotoxicity, 4 ul/well of CellTiter-Glo reagent was added into the assay plates using a Flying Reagent Dispenser. After 30 min incubation at room temperature, the luminescence intensity in the plates was measured using a ViewLux plate reader.
# % is scaled to controls: 0 for no effect and ±100 for the full control effect; potency is read from the fitted curve at half-maximal effect.
SMILES,"activity change, negative = cytotoxicity",Potency
Clc1sc(Cl)c(Cl)c1Cl,6.97% (inactive),
Brc1cc(-c2ccc(Br)c(Br)c2Br)cc(Br)c1Br,1.37% [at 30.3 µM] (inactive),
O=S1(=O)CCCC1,5.73% (inactive),
Cc1ccc(-c2cc(C(F)(F)F)nn2-c2ccc(S(N)(=O)=O)cc2)cc1,,36.2 µM (active) and inactive
O=C(Nc1ccc(Cl)cc1)Nc1ccc(Cl)c(C(F)(F)F)c1,-18.2% [at 30.3 µM] (inactive),
NS(=O)(=O)c1ccc(C(=O)O)cc1,3.1% [at 30.3 µM] (inactive),
C1C2OC2C2C1C1CC2C2OC12 (stereo not given),-0.137% (inactive),
CCCCc1oc2ccc(NS(C)(=O)=O)cc2c1C(=O)c1ccc(OCCCN(CCCC)CCCC)cc1,-11.2% [at 30.3 µM] (inactive),
COc1ccc(C2CNC(=O)C2)cc1OC1CCCC1 (stereo not given),3.08% [at 30.3 µM] (inactive),
CC(C)OC(=O)OCOP(=O)(CO[C@H](C)Cn1cnc2c(N)ncnc21)OCOC(=O)OC(C)C,-0.165% [at 30.3 µM] (inactive),
COc1ccc(-c2ccc3cc(C(=O)O)ccc3c2)cc1C12CC3CC(CC(C3)C1)C2,0.629% [at 30.3 µM] (inactive),
CNCC(O)c1ccc(O)c(O)c1 (stereo not given),0.626% [at 30.3 µM] (inactive),
N#CCCOCCOCCC#N,-2.67% (inactive),
Cc1ccc(NC(=O)c2ccc(CN3CCN(C)CC3)cc2)cc1Nc1nccc(-c2cccnc2)n1,-2.11% [at 30.3 µM] (inactive),
CO[C@]12C[C@@H](COC(=O)c3cncc(Br)c3)CN(C)[C@@H]1Cc1cn(C)c3cccc2c13,-1.1% [at 30.3 µM] (inactive),
Cc1ccc(N)cc1O,23.4% (inactive),
CC(COc1ccccc1)NN (stereo not given),-2.25% [at 30.3 µM] (inactive),
CN(C)CCOC(c1ccccc1)c1ccc(Br)cc1 (stereo not given),-0.412% [at 30.3 µM] (inactive),
CCCCCCCC/C=C\CCCCCCCC(=O)N(C)CC(=O)O,0.67% (inactive),
c1cc[c]([Bi]([c]2ccccc2)[c]2ccccc2)cc1,-9.11% (inactive),

SMILES,"activity change, negative = cytotoxicity",Potency
CC1(C)CCC[C@]2(C)[C@H]3CCO[C@]3(C)CC[C@@H]12,-3.94% (inactive),
Cn1cnc2c(=O)[nH]c(N)nc21,1.58% (inactive),
CCC(C)(C)C1CCC(O)CC1 (stereo not given),26.4% (inactive),
Sc1nc(S)nc(S)n1,2.68% [at 30.3 µM] (inactive),
CCN(CC)CCNc1ccc(CO)c2sc3ccccc3c(=O)c12,-19.5% [at 30.3 µM] (inactive),
C[C@H](CCC(=O)O)[C@H]1CC[C@H]2[C@@H]3CC[C@@H]4C[C@H](O)CC[C@]4(C)[C@H]3CC[C@]12C,,inactive
CCCCCCCCCCCCCCCC(=O)OC/C=C(C)/C=C/C=C(C)/C=C/C1=C(C)CCCC1(C)C,0.386% (inactive),
Oc1c(I)cc(Cl)c2cccnc12,,14.1 µM (active)
Cc1cccc(C)c1NC(=O)CN1CCN(CCCC(c2ccc(F)cc2)c2ccc(F)cc2)CC1,-3.92% [at 30.3 µM] (inactive),
CC(C)O.CC(C)O.CCOC(=O)/C=C(\C)O.CCOC(=O)/C=C(\C)O.[Ti],0.786% (inactive),
CC(C)c1ccccc1C(C)C,3.35% (inactive),
CCC(C)(CN(C)C)OC(=O)c1ccccc1 (stereo not given),-1.49% [at 30.3 µM] (inactive),
CCN(C)C(=O)Oc1cccc([C@H](C)N(C)C)c1,-5.5% [at 30.3 µM] (inactive),
CCOC(=O)c1ccccc1OC,-1.33% (inactive),
NC(=O)c1cc[n+](CC2=C(C(=O)[O-])N3C(=O)[C@@H](NC(=O)Cc4cccs4)[C@H]3SC2)cc1,-8.22% [at 30.3 µM] (inactive),
c1ccc(CN(Cc2ccccc2)Cc2ccccc2)cc1,-14.2% (inactive),
O=C(O)c1c2ccccc2cc2ccccc12,8.35% (inactive),
NC(=O)N(O)[C@@H]1COc2cc(OCc3ccccc3)ccc21,1.02% (inactive),
CN1CCCC(CC2c3ccccc3Sc3ccccc32)C1 (stereo not given),-0.482% [at 30.3 µM] (inactive),
c1ccc(-c2ccc(C(c3ccccc3)n3ccnc3)cc2)cc1 (stereo not given),-6.12% [at 30.3 µM] (inactive),
